Common to all, as to assay: NCI-60 one-dose screen, 48 h (100 = growth as untreated, 0 = no growth, -100 = all killed)
Details in all cases: 10 µM

For experiment [1], the system named is HCT-15 colon.
The test system of experiment [2] is HT29 colon.
Experiment [3] relates to SNB-75 CNS.
The test system of experiment [4] is SNB-19 CNS.
Experiment [5] concerns U251 CNS.
Experiment [6] has as its system PC-3 prostate.
Experiment [7] deals with SK-MEL-5 melanoma.
The test system of experiment [8] is UACC-62 melanoma.
Experiment [9] deals with LOX IMVI melanoma.
Experiment [10] concerns SK-MEL-28 melanoma.
For experiment [11], the system named is SK-MEL-2 melanoma.
The test system of experiment [12] is EKVX NSCLC.
Experiment [13] concerns SN12C renal.
Experiment [14] deals with TK-10 renal.
In experiment [15] the test system is ACHN renal.
The test system of experiment [16] is CAKI-1 renal.
Experiment [17] concerns A498 renal.
Experiment [18] has as its system CCRF-CEM leukemia.
The subject of experiment [19] is MOLT-4 leukemia.
Experiment [20] deals with UO-31 renal.

Molecules are shown by their SMILES. This is part of a sample that, as a whole, favours compounds with a hit. Of some 83,000 tested, about 20% had one in any assay.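 The test compound was applied at a single concentration to cells in 96-well plates for 48 hours, and percent growth was recorded.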 Values without a mark were called inactive. Activity calls are given as the source filed them. Rule for the calls: active = growth percent below 10; inactive = the rest.

The values below come from PubChem BioAssay (NCI).

In the case of `O=C1Nc2cc(Cl)ccc2/C1=C/c1cccc(OCc2ccc(Br)cc2F)c1`, the growth in [1] is 5.07% (active); in experiment [2], 5.13% (active); in [3], -0.373% (active); in experiment [4], 28.6%; in [5] it was -1.12% (active); in experiment [6], 19.3%. Also, the growth in [7] is -6.52% (active); in experiment [8], 8.35% (active); in experiment [9], -45.9% (active); in experiment [10], 36.4%; in [11], -20% (active); in [12], 10.5%. In addition, the growth in [13] was 17.6%; in [14], 77.9%; in [15], 30.8%; in experiment [16], 26.9%; in [17] it was 60%; in experiment [18], -15.9% (active). Moreover, in [19], the growth was 0.0252% (active).
In the case of `CC1=N/C(=C\c2ccc(N(C)C)cc2)C(=O)N1CCc1ccc(S(N)(=O)=O)cc1`, the growth is 104% in experiment [1]; 105% in experiment [2]; 77.8% in experiment [3]; 95.2% in experiment [4]; 91.8% in experiment [5]; 96.7% in [6]. Besides, the growth is 97.8% in [7]; 93.7% in experiment [8]; 98.1% in experiment [9]; 117% in experiment [10]; 97.9% in [11]; 95.2% in experiment [12]. In addition, the growth is 87.9% in experiment [20]; 110% in experiment [14]; 105% in [15]; 88.3% in [16]; 102% in experiment [17]; 88.4% in [18]. Further, the growth in experiment [19] was 93.6%.
`N#Cc1c(NC(=O)c2ccc(C(F)(F)F)cc2)sc2c1CCC(O)=C2`: the growth in experiment [1] is 9.23% (active); in experiment [2], 38.2%; in experiment [3], -3.93% (active); in experiment [4], 55.9%; in [5], 28.2%; in experiment [6], 49.2%. Besides, the growth in [7] was -28.8% (active); in experiment [8], 13.8%; in [9], 23.9%; in experiment [10] it was 41.6%; in experiment [11], 8.44% (active); in experiment [12], 16.9%. In addition, the growth was 23.9% in experiment [20]; 71.9% in experiment [14]; 44.1% in [15]; 31.9% in experiment [16]; 74.2% in experiment [17]; 6.68% (active) in experiment [18]. Also, the growth in experiment [19] is 13.8%.
Consider `O=C(O)CCCCCCCCCCN1C(=O)/C(=C/c2cnc(-c3ccc(Cl)cc3)s2)SC1=S`, for which the growth in [1] is 26.3%; in [2] it was 96.3%; in experiment [3], 73.3%; in [4], 27.1%; in [5], -13% (active); in experiment [6] it was 25.4%. In addition, the growth in [7] is 27.4%; in experiment [8], 0.545% (active); in experiment [9], 5.11% (active); in experiment [10], 40%; in experiment [11] it was -38.6% (active); in experiment [12], -12.5% (active). The growth is -57.4% (active) in experiment [13]; 38.1% in experiment [20]; 58.2% in [14]; 22.1% in experiment [15]; 12.2% in [16]; 83.2% in experiment [17]. Besides, the growth in experiment [19] is 19.7%.
As to `Cc1nn(-c2ccccc2)c2ncn(CC(=O)N/N=C/c3c[nH]c4ccccc34)c(=O)c12`, the growth in [1] is 89.2%; in [2] it was 99.5%; in experiment [3], 78.5%; in experiment [4] it was 91.5%; in experiment [5], 83.8%; in experiment [6], 65.4%. The growth in experiment [7] was 85.5%; in [8], 80.7%; in [9], 84.4%; in experiment [10] it was 114%; in experiment [11], 86.3%; in [12], 61.2%. Also, the growth in [13] is 89.7%; in experiment [14], 107%; in experiment [15] it was 85.2%; in [16] it was 71.9%; in experiment [17], 79.5%; in experiment [18], 85%. For the same molecule, the growth in experiment [19] was 55.8%.
Regarding `CN1CCc2c(sc3ncnc(N/N=C/c4cn(-c5ccccc5)nc4-c4ccc(Br)cc4)c23)C1`, the growth in experiment [1] is 27.4%; in [2] it was 16.5%; in experiment [3], 88.8%; in [4], 62.4%; in experiment [5], 44.9%; in experiment [6], 20.8%. Besides, the growth in experiment [7] is 50%; in experiment [8] it was 67.3%; in experiment [9], 28.4%; in experiment [10], 68.9%; in [11], 58.3%; in [12], 20.5%. Also, the growth in experiment [13] was 13.9%; in [14], 92.3%; in experiment [15] it was 65.6%; in experiment [16], 84.1%; in [17], 94.8%; in experiment [18] it was 15.7%. In addition, in [19], the growth is 2.95% (active).
For `O=C1Nc2ccc(Cl)cc2/C1=C/c1cccc(OCc2ccccc2)c1`, the growth is 22.3% in experiment [1]; 30.7% in experiment [2]; 73.9% in [3]; 44.2% in experiment [4]; 3.61% (active) in experiment [5]; 29.3% in experiment [6]. The growth in experiment [7] is 22.4%; in [8], 26.3%; in experiment [9], 1.77% (active); in experiment [10] it was 46.9%; in experiment [11], 28.4%; in [12] it was 19.4%. Further, the growth in experiment [13] is 36.1%; in [14], 77.2%; in experiment [15], 24.3%; in [16], 34.6%; in [17], 84.2%; in [18] it was -21.5% (active). For the same molecule, the growth in [19] was -20.6% (active).
Take `Cc1ccc(-c2ccc(SCC(=O)Nc3ccc(Cl)c(C(F)(F)F)c3)nn2)cc1`: the growth was 14.9% in experiment [1]; -19.7% (active) in experiment [2]; -23.5% (active) in [3]; 23.2% in [4]; 16.5% in experiment [5]; 28.7% in [6]. The growth in experiment [7] was 18.9%; in experiment [8], 15.5%; in experiment [9], 33.9%; in experiment [10] it was 57.6%; in experiment [11], 12.8%; in experiment [12], 36.7%. Moreover, the growth was 35.2% in [13]; 59.8% in [14]; 43.4% in experiment [15]; 41.7% in experiment [16]; 80.3% in [17]; 19.8% in experiment [18]. In addition, the growth in experiment [19] is 8.91% (active).
